IDE exosite inh: displaces the probe from the exo-site of human IDE | P14735 | purified IDE, FL-6b probe fluorescence polarization; hits give low values | AID 1259349 | actives 6.3% (n = 17,000) | z-score at 20 µM;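 active means z-score of -3 or lower, meaning strong loss of probe binding signal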;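 further: His-tagged human IDE residues 42-1019 made in E. coli with 30 nM FL-6b probe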
* marks the source's active call; other numbers are inactive results. The entries come from a sample that favours hits as a whole.

SMILES	IDE exosite inh
O=C(c1ccc2c(c1)OCO2)N1CC(=O)N2[C@@H](CO)[C@@H](c3ccc(C#Cc4ccccc4)cc3)[C@@H]2C1	-5.2*
O=C(CN1CCOCC1)N1C[C@@H]2N[C@H](C1)C2c1ccc(-c2ccccc2)cc1 (stereo partly specified)	1.6
CCS(=O)(=O)N1CC2(CN(C)[C@@H](CO)c3c2c2ccc(OC)cc2n3C)C1	-1.1
COc1ccc(-c2ccc([C@H]3[C@H]4CN(C(=O)Cc5ccccn5)CC(=O)N4[C@H]3CO)cc2)cc1	-0.84
C/C=C/c1ccc([C@H]2[C@@H](CO)N3CCCCN(C(=O)Nc4cc(F)ccc4F)C[C@@H]23)cc1	3.5
COCC#Cc1ccc([C@H]2[C@H]3CN(C(=O)NC4CCCC4)CCCCN3[C@H]2CO)cc1	-0.15
O=C(c1ccccc1)N1CC(=O)N2[C@H](CO)[C@H](c3ccc(C#Cc4ccccc4)cc3)[C@H]2C1	-5.3*
Cc1ccccc1-c1ccc([C@H]2[C@@H](CO)N3CCCCN(C(=O)CN4CCOCC4)C[C@@H]23)cc1	0.13
O=C(c1ccncc1)N1CC(=O)N2[C@H](C1)[C@H](c1ccc(-c3ccccc3)cc1)[C@@H]2CO	1.3
CCCNC(=O)N1C[C@H](O)COC[C@H]2O[C@@H](CC(=O)OC)CC[C@@H]21	0.93
C[C@@H]1CCCCO[C@H](CN(C)C(=O)CCC(F)(F)F)[C@H](C)CN([C@H](C)CO)C(=O)c2cc(NC(=O)C3CCCCC3)ccc2O1	-1.1
CCC(=O)N1[C@H](CO)[C@H](c2ccc(C3=CCCC3)cc2)[C@H]1CNCC1CCCC1	0.52
COc1cccc(-c2ccc([C@@H]3[C@H]4CN(Cc5cncnc5)CCCCN4[C@H]3CO)cc2)c1	-3.9*
O=C(c1cccc(F)c1)N1CC(=O)N2[C@H](CO)[C@H](c3ccc(-c4ccccc4F)cc3)[C@H]2C1	-4.8*
O=C(CC(F)(F)F)N1C[C@H]2[C@@H](c3ccccc31)[C@H](CO)N2Cc1cccnc1	3.5
CCCNC(=O)N1CC2(CCN(C(=O)Cc3cccnc3)CC2)c2c([nH]c3cc(OC)ccc23)[C@H]1CO	-1.2
O=C(C1CCC1)N1CC(=O)N2[C@H](CO)[C@H](c3ccc(-c4cccnc4)cc3)[C@H]2C1	-2.1
CCC(=O)NC[C@H]1N[C@H](CO)[C@@H]1c1ccc(-c2ccccc2F)cc1	-0.8
Cc1ccc(-c2ccc([C@H]3[C@H](CO)N4C(=O)CN(C(=O)CN5CCOCC5)C[C@@H]34)cc2)cc1	0.8
O=C(Cc1ccccn1)N1CC(=O)N2[C@H](CO)[C@H](c3ccc(C#CC4CC4)cc3)[C@H]2C1	2.2
COc1ccc2c3c(n(C)c2c1)[C@@H](CO)N(C)CC31CN(C(=O)Nc2c(C)noc2C)C1	0.18
O=C(C1CCOCC1)N1CC2(C1)[C@H](c1ccccc1)[C@@H](CO)N2Cc1ccccc1F	1.3
CCCC#Cc1ccc([C@@H]2[C@H](CO)N3CCCCN(CC4CC4)C[C@@H]23)cc1	4.1
Cc1ccc(-c2ccc([C@@H]3[C@H](CO)N4C(=O)CN(C(=O)c5ccccc5)C[C@@H]34)cc2)cc1	1.6
Cc1ccc(-c2ccc([C@@H]3[C@H]4CN(C(=O)Cc5ccccn5)CC(=O)N4[C@H]3CO)cc2)cc1	-0.8
SMILES	IDE exosite inh
CO[C@H]1CN(C)C(=O)c2ccc(NC(=O)C3CC3)cc2OC[C@H](C)N(C(C)=O)C[C@@H]1C	-1.2
COc1ccccc1NC(=O)N1CC(=O)N2[C@H](C1)[C@@H](c1ccc(C#CC(C)C)cc1)[C@@H]2CO	-1.1
C/C=C/c1ccc([C@H]2[C@@H](CO)N[C@@H]2CNC(=O)Cc2ccccc2)cc1	0.74
C[C@H]1CN([C@@H](C)CO)C(=O)c2ccccc2-c2ccccc2CO[C@@H]1CN(C)C(=O)Nc1cccc(Cl)c1Cl	-0.067
CCCNC(=O)N1[C@@H](C#N)[C@H](c2ccc(C3=CCCCC3)cc2)[C@@H]1CO	1.8
OC[C@H]1[C@@H](c2ccc(-c3ccc(F)cc3)cc2)[C@H]2CN(CCC(F)(F)F)CCCCN21	1.7
Cc1cccc(-c2ccc([C@@H]3[C@H](CO)N4CCCCN(S(=O)(=O)c5cccc(C)c5)C[C@@H]34)cc2)c1	-2.8
Cc1ccccc1S(=O)(=O)N1CCCCN2[C@H](C1)[C@@H](c1ccc(-c3cccnc3)cc1)[C@@H]2CO	-3*
c1ccc(-c2ccc([C@H]3[C@H]4CNC[C@@H]3N4Cc3cc(-c4ccccc4)on3)cc2)cc1	0.12
O=C(Cc1ccccn1)N1CC2(C1)[C@H](c1ccccc1)[C@@H](CO)N2C(=O)c1ccncc1	-3.7*
O=C(C1CCOCC1)N1C[C@@H]2N[C@H](C1)C2c1ccc(-c2cncnc2)cc1 (stereo partly specified)	3.1
O=S(=O)(c1cccc(F)c1)N1CC[C@@H]2[C@H]1c1cc(Br)ccc1N[C@@H]2CO	0.88
N#C[C@@H]1[C@@H](c2ccc(C#Cc3ccc(F)cc3)cc2)[C@H](CO)N1C(=O)C1CCCC1	5.4
O=C(c1ccncc1)N1CCCCN2[C@H](C1)[C@@H](c1ccc(C#Cc3ccccn3)cc1)[C@@H]2CO	0.83
OC[C@@H]1[C@H](c2ccc(/C=C/c3ccccc3)cc2)[C@H]2CN(Cc3cccnc3)CCCCN12	-5.4*
C[C@@H]1CCCCO[C@@H](CN(C)C(=O)CCCN(C)C)[C@H](C)CN([C@@H](C)CO)C(=O)c2cc(NS(=O)(=O)c3ccc(Cl)cc3)ccc2O1	1.5
N#C[C@@H]1[C@H](c2ccc(C#CC3CCCC3)cc2)[C@H](CO)N1C(=O)Cc1ccccn1	2.4
CCCNC(=O)N1CC(=O)N2[C@@H](CO)[C@H](c3ccc(-c4cccc(C)c4)cc3)[C@@H]2C1	-16*
O=C(Cc1ccccn1)N1CC(=O)N2[C@H](CO)[C@H](c3ccc(-c4ccccc4)cc3)[C@@H]2C1	-3.7*
CN(C)CC#Cc1ccc([C@H]2[C@@H](CO)N3CCCCN(C(=O)Nc4cc(F)ccc4F)C[C@H]23)cc1	2.3
CC(C)CC#Cc1ccc([C@H]2[C@H](CO)N3C(=O)CN(S(=O)(=O)c4ccccc4)C[C@@H]23)cc1	1.8
N#C[C@H]1N[C@H](CO)[C@@H]1c1ccc(-c2ccccc2F)cc1	-4.4*
Cc1ccccc1-c1ccc([C@H]2[C@H]3CN(C(=O)c4ccccc4)CC(=O)N3[C@H]2CO)cc1	0.77
COCC(=O)N1CCCCN2[C@H](C1)[C@H](c1ccc(-c3ccc(C)cc3)cc1)[C@@H]2CO	1.1
C[C@@H]1CN([C@H](C)CO)C(=O)c2cc(/C=C/c3ccccc3)cnc2O[C@@H]1CN(C)S(=O)(=O)c1ccccc1F	-2.1
SMILES	IDE exosite inh
COc1ccc2c3c(n(C)c2c1)[C@H](CO)N(C)CC31CCN(C(=O)c2cccnc2)CC1	-0.19
OC[C@@H]1[C@@H](c2ccc(C#Cc3ccccc3)cc2)[C@@H]2CN(Cc3ccccn3)CCCCN12	-8.6*
Cn1cnc(S(=O)(=O)N2CCCCN3[C@H](CO)[C@@H](c4ccc(-c5ccccc5)cc4)[C@@H]3C2)c1	-9.4*
CCC(=O)N1CCCCN2[C@@H](CO)[C@H](c3ccc(-c4ccc(F)cc4)cc3)[C@@H]2C1	2.7
O=C(Cc1ccccn1)N1CC(=O)N2[C@H](C1)[C@H](c1ccc(-c3ccccc3)cc1)[C@@H]2CO	-1.5
CCC(=O)N1CCCCN2[C@H](CO)[C@H](c3ccc(C#Cc4cccnc4)cc3)[C@H]2C1	-3.2*
Cc1cccc(S(=O)(=O)N2CCCCN3[C@H](CO)[C@H](c4ccc(C#C[C@H](C)O)cc4)[C@H]3C2)c1	1.7
